Data from PubChem BioAssay (NCI).
This is part of a sample that, as a whole, favours compounds with a hit. Of some 83,000 tested, about 20% had one in any assay.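 Percent growth is the endpoint: 0 to 100 indicates growth inhibition (40 means 60% inhibition), 0 means no net growth, and negative values indicate cell death.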 Calls of active or inactive are those of the source. The calls were made as follows: active = growth percent below 10; inactive = the rest.

Key:
Experiment in all cases: NCI-60 one-dose screen, 48 h (100 = growth as untreated, 0 = no growth, -100 = all killed)
Conditions in all cases: 10 µM unless noted
HCT-15 colon = test system: HCT-15 colon
HT29 colon = test system: HT29 colon
SNB-75 CNS = test system: SNB-75 CNS
SNB-19 CNS = test system: SNB-19 CNS
U251 CNS = test system: U251 CNS
PC-3 prostate = test system: PC-3 prostate
SK-MEL-5 melanoma = test system: SK-MEL-5 melanoma
UACC-62 melanoma = test system: UACC-62 melanoma
LOX IMVI melanoma = test system: LOX IMVI melanoma
SK-MEL-28 melanoma = test system: SK-MEL-28 melanoma

Measured: growth

COc1cc(OC)cc(C2C3=C(COC3=O)Nc3cc(OC)ccc32)c1 (stereo not given)
inactive: HCT-15 colon 11.3% | SNB-75 CNS 40.7% | SNB-19 CNS 36.2% | U251 CNS 16.2% | PC-3 prostate 29.3% | UACC-62 melanoma 36% | LOX IMVI melanoma 25.8% | SK-MEL-28 melanoma 63.5%
active: HT29 colon 0.152% | SK-MEL-5 melanoma -24.3%

CCCC/C(=N\N=C(N)N)c1ccc(F)cc1
inactive: HCT-15 colon 23.4% | SNB-19 CNS 41.6% | U251 CNS 32.1% | PC-3 prostate 26.3% | UACC-62 melanoma 45.3% | LOX IMVI melanoma 26.5% | SK-MEL-28 melanoma 54%
active: HT29 colon 1.87% | SNB-75 CNS -1.82% | SK-MEL-5 melanoma 2.87%

Cc1ccc(Nc2cc(=S)nc(N)[nH]2)cc1C
inactive: HCT-15 colon 104% | HT29 colon 94.3% | SNB-75 CNS 78.1% | SNB-19 CNS 90.1% | U251 CNS 92.1% | PC-3 prostate 90.7% | SK-MEL-5 melanoma 102% | UACC-62 melanoma 89.2% | LOX IMVI melanoma 105% | SK-MEL-28 melanoma 101%

CC1NC(=S)NC(=O)/C1=C/c1cc(=O)oc2c1ccc1ccccc12 (stereo not given)
inactive: HCT-15 colon 103% | HT29 colon 87.7% | SNB-75 CNS 73.3% | SNB-19 CNS 103% | U251 CNS 94.9% | PC-3 prostate 72.8% | SK-MEL-5 melanoma 97.1% | UACC-62 melanoma 99.1% | LOX IMVI melanoma 89.2% | SK-MEL-28 melanoma 115%

O=c1[nH]c(=O)[nH]c(=S)[nH]1
inactive: HCT-15 colon 103% | HT29 colon 99.1% | SNB-75 CNS 96.5% | SNB-19 CNS 101% | U251 CNS 103% | PC-3 prostate 102% | SK-MEL-5 melanoma 102% | UACC-62 melanoma 96.1% | LOX IMVI melanoma 98.1% | SK-MEL-28 melanoma 102%

COc1c(Cl)cc(Cl)c2ccc(C=C3C(=O)N(C)C(=O)N(C)C3=O)nc12
inactive: HCT-15 colon 103% | HT29 colon 105% | SNB-75 CNS 98.6% | SNB-19 CNS 92% | U251 CNS 110% | PC-3 prostate 99.4% | SK-MEL-5 melanoma 101% | UACC-62 melanoma 102% | LOX IMVI melanoma 101% | SK-MEL-28 melanoma 109%

C=C1C(=O)O[C@H]2[C@H]1CC/C(COC(=O)CCCc1c[nH]c3ccccc13)=C\CC[C@@]1(C)O[C@@H]21
active: HCT-15 colon 7.56% | LOX IMVI melanoma -3.89%
inactive: HT29 colon 21.7% | SNB-75 CNS 76.4% | SNB-19 CNS 71.2% | U251 CNS 56.4% | PC-3 prostate 50.7% | SK-MEL-5 melanoma 71.5% | UACC-62 melanoma 70.1% | SK-MEL-28 melanoma 92.6%

c1ccc(-c2nnc(Nc3ccc4c(c3)OCCO4)o2)c(NCc2ccncc2)c1
active: HCT-15 colon 6.86% | HT29 colon 0.34% | SK-MEL-5 melanoma -50%
inactive: SNB-75 CNS 22.6% | SNB-19 CNS 28.4% | U251 CNS 20.5% | PC-3 prostate 29.7% | UACC-62 melanoma 20.7% | LOX IMVI melanoma 23.6% | SK-MEL-28 melanoma 63.3%

CC(=O)NCCCS(=O)(=O)O
inactive: HCT-15 colon 103% | HT29 colon 98.4% | SNB-75 CNS 98.7% | SNB-19 CNS 103% | U251 CNS 102% | PC-3 prostate 83.9% | SK-MEL-5 melanoma 120% | UACC-62 melanoma 101% | LOX IMVI melanoma 94.4% | SK-MEL-28 melanoma 107%

COc1ccc(C(=O)c2cc3c(N)c(C(=O)Nc4cccc(Cl)c4C)sc3nc2C)cc1
inactive: HCT-15 colon 15.9% | SNB-19 CNS 39.9% | U251 CNS 14.4% | PC-3 prostate 21.7% | UACC-62 melanoma 32% | LOX IMVI melanoma 21.9% | SK-MEL-28 melanoma 63.3%
active: HT29 colon 6.48% | SNB-75 CNS -7.69% | SK-MEL-5 melanoma -23.8%

Cc1c2c(cc[n+]1Cc1ccc(F)cc1)c1ccc(OCc3cccc(F)c3)cc1n2Cc1cccc(F)c1
active: HT29 colon -74.9% | SNB-75 CNS -88.7% | SNB-19 CNS -90.3% | U251 CNS -89.4% | PC-3 prostate -44.4% | SK-MEL-5 melanoma -99.4% | UACC-62 melanoma -98% | LOX IMVI melanoma -82.7% | SK-MEL-28 melanoma -91%
inactive: HCT-15 colon 54.3%

Cc1cc2cc3cc(C)c(N)cc3[n+](C)c2cc1N
inactive: HCT-15 colon 31.8% | SNB-75 CNS 38.3% | SNB-19 CNS 11.6% | SK-MEL-5 melanoma 18.4% | UACC-62 melanoma 33% | SK-MEL-28 melanoma 21.7%
active: HT29 colon -16.8% | U251 CNS 6% | PC-3 prostate 8.84% | LOX IMVI melanoma -4.56%

CC(C)CN(C(=O)c1ccc(Cl)cc1)c1c(N)n(CC(C)C)c(=O)[nH]c1=O
inactive: HCT-15 colon 111% | HT29 colon 111% | SNB-75 CNS 88.4% | SNB-19 CNS 96.6% | U251 CNS 98.8% | PC-3 prostate 89.8% | SK-MEL-5 melanoma 37.6% | UACC-62 melanoma 88.7% | LOX IMVI melanoma 102% | SK-MEL-28 melanoma 107%

O=C(Nc1cccc(Cl)c1)c1cc(Cl)ccc1O
active: SNB-75 CNS -26.8% | PC-3 prostate -4.48% | SK-MEL-5 melanoma -54.4% | UACC-62 melanoma 0.352% | LOX IMVI melanoma -32.5%
inactive: HCT-15 colon 12% | HT29 colon 15.5% | SNB-19 CNS 15.9% | U251 CNS 15.7% | SK-MEL-28 melanoma 10.1%

COc1ccc(NS(=O)(=O)c2ccc(C)cc2)c([N+](=O)[O-])c1
inactive: HCT-15 colon 107% | HT29 colon 107% | SNB-75 CNS 105% | SNB-19 CNS 102% | U251 CNS 93.3% | PC-3 prostate 97.5% | SK-MEL-5 melanoma 96.8% | UACC-62 melanoma 86% | LOX IMVI melanoma 95.2% | SK-MEL-28 melanoma 107%

O=C(NCCN1CCOCC1)OCc1nc2nc(Cl)nc(N3CCOCC3)c2[nH]1
active: SNB-75 CNS 1.3% | SK-MEL-5 melanoma -29.7%
inactive: HCT-15 colon 16.4% | HT29 colon 122% | SNB-19 CNS 36.2% | U251 CNS 19.7% | PC-3 prostate 24% | UACC-62 melanoma 35.1% | LOX IMVI melanoma 16.5% | SK-MEL-28 melanoma 61.9%

COc1ccc2nc(N=Nc3c(O)ccc4ccccc34)sc2c1
inactive: HCT-15 colon 31.4% | HT29 colon 28.2% | SNB-75 CNS 49.4% | SNB-19 CNS 31.8% | U251 CNS 23.1% | PC-3 prostate 49.1% | LOX IMVI melanoma 12.8% | SK-MEL-28 melanoma 35.5%
active: SK-MEL-5 melanoma 4.14% | UACC-62 melanoma 7.36%

Cc1n[nH]c(C)c1-c1c(C)n[nH]c1C
active: HCT-15 colon -13.6% | HT29 colon 7.37% | U251 CNS 1.27% | SK-MEL-5 melanoma 0.89% | UACC-62 melanoma 7.89% | LOX IMVI melanoma -64.3%
inactive: SNB-75 CNS 35.2% | SNB-19 CNS 28.3% | PC-3 prostate 17.8% | SK-MEL-28 melanoma 11.9%

OC1(c2ccc(Cl)c(C(F)(F)F)c2)CCN(CCCC(c2ccc(F)cc2)c2ccc(F)cc2)CC1
inactive: SNB-19 CNS 12.1%
active: HCT-15 colon -78.5% | HT29 colon -88.1% | SNB-75 CNS -66.3% | U251 CNS -93.1% | PC-3 prostate -65.5% | SK-MEL-5 melanoma -93.5% | UACC-62 melanoma -92.6% | LOX IMVI melanoma -96.1% | SK-MEL-28 melanoma -94.4%

COc1cc2oc(-c3cccc(C(=O)Nc4ccc(Cl)cc4)c3)cc(=O)c2c(OC)c1OC
inactive: HCT-15 colon 17% | SNB-75 CNS 70.6% | SNB-19 CNS 52.7% | U251 CNS 37.4% | PC-3 prostate 27.1%
active: HT29 colon 4.57% | SK-MEL-5 melanoma -60.1% | UACC-62 melanoma -9.87% | LOX IMVI melanoma 2.16% | SK-MEL-28 melanoma -9.19%

Cc1ccc(C2CC(c3cccc(Nc4ccncc4)c3)=NN2c2cc(Cl)cc(Cl)c2)cc1 (stereo not given)
inactive: SNB-75 CNS 70.2% | SNB-19 CNS 84.9% | PC-3 prostate 33.8% | SK-MEL-5 melanoma 68.8% | UACC-62 melanoma 99.4%
active: HCT-15 colon -65.6% | HT29 colon -7.29% | U251 CNS -48.8% | LOX IMVI melanoma -87.3% | SK-MEL-28 melanoma -72.7%

O=C1c2cccnc2C(=O)c2nc3cc(N4CCN(C5CC5)CC4)ccc3nc21
inactive: PC-3 prostate 11.6%
active: HCT-15 colon -58.8% | HT29 colon -21.3% | SNB-75 CNS -64.7% | SNB-19 CNS -81.5% | U251 CNS -32.6% | SK-MEL-5 melanoma -98.1% | UACC-62 melanoma -98.5% | LOX IMVI melanoma -46.5% | SK-MEL-28 melanoma -76.9%

CC(C)(C)OC(=O)N1CCN(c2ccc(N)cc2)C(=O)C1
inactive: HCT-15 colon 100% | HT29 colon 117% | SNB-75 CNS 87% | SNB-19 CNS 99.9% | U251 CNS 107% | PC-3 prostate 109% | SK-MEL-5 melanoma 99.2% | UACC-62 melanoma 98.1% | LOX IMVI melanoma 99.1% | SK-MEL-28 melanoma 104%

COc1cc(NCCCN(CC(C)C)CC(C)C)c2ncccc2c1
inactive: HCT-15 colon 72.9% | HT29 colon 82.7% | SNB-75 CNS 95.4% | SNB-19 CNS 99.9% | U251 CNS 96.1% | PC-3 prostate 70.4% | SK-MEL-5 melanoma 97% | UACC-62 melanoma 89% | LOX IMVI melanoma 85.3% | SK-MEL-28 melanoma 97%

N#Cc1ccc(-c2ccc3c(c2)NC(=O)/C3=C\c2ccc[nH]2)cc1
inactive: HCT-15 colon 58.3% | HT29 colon 103% | SNB-75 CNS 57% | SNB-19 CNS 99.3% | U251 CNS 103% | PC-3 prostate 84.7% | SK-MEL-5 melanoma 85.4% | UACC-62 melanoma 88.4% | LOX IMVI melanoma 97.5% | SK-MEL-28 melanoma 107%

Cn1c(COC(=O)NCCn2ccnc2)nc2c(N3CCOCC3)nc(-c3ccccc3)nc21
active: HCT-15 colon -51.3% | HT29 colon -12.1% | SNB-75 CNS -89.9% | SNB-19 CNS 8.21% | U251 CNS -61% | PC-3 prostate -74.7% | SK-MEL-5 melanoma -96% | UACC-62 melanoma -93.9% | LOX IMVI melanoma -88.9% | SK-MEL-28 melanoma -98.8%
